GRP78 ERSR act – qHTS for Inducers of the Endoplasmic Reticulum Stress Response (ERSR) in Human Glioma: qHTS; Potency, µM, for the others: top-dose activation, hits mostly activators; U87-MG GRP78 promoter luciferase reporter, 16 h; 0.02% of 420,000 active; active = well fitted activation curve with a large enough effect; note: potency is the fitted concentration of half-maximal effect; series mostly up to about 76 µM; % of control where 0% means no effect; nearly all actives have a fitted effect of over 35% in size
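Stably transfected U87-MG human glioma cells carrying a GRP78-based luminescent sensor were seeded at 1000 cells/well, pin-dosed with compounds and incubated 16 h. Luciferase reagent was then added, and end-point luminescence was read after 10 min at room temperature.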
D1 potentiator – Potentiators of Human D1 Dopamine Receptor: qHTS; D(1A) dopamine receptor (Homo sapiens), P21728; HEK293 TREx D1 cells, calcium flux, dopamine EC20 potentiation; potentiation, % at 10 µM; 0.036% of 360,000 active; AID 504651, 2011; in the data active = potentiation above about 30%; note: 0% is about no effect
Target sequence (P21728 whole entry, looked up): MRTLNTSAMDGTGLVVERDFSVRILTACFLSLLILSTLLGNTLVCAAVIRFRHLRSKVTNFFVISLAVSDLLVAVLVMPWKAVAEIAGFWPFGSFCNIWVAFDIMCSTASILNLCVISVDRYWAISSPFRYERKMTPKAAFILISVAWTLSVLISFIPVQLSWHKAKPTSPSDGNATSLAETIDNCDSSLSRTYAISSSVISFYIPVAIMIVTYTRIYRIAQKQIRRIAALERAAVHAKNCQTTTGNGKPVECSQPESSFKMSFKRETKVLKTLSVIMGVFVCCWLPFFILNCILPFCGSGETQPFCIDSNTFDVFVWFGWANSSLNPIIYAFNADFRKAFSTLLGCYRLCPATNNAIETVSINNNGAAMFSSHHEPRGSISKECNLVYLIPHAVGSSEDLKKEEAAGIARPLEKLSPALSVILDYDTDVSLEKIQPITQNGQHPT
TRHR PAM – qHTS for Small Molecule Agonists and Allosteric Enhancers of Human TRH Receptor: Primary Screen for Enhancers | TRHR cells, fluo-8 calcium fluorescence, EC20 TRH enhancement | enhancement, % at 2 µM | 0.66% of 360,000 active; in the data active = enhancement above about 30%; note: 0% is about no effect
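Enhancer read-out: after compound pinning and an initial kinetic agonist-mode read, an EC20 of TRH (10 nM final) was injected and fluo-8 calcium signal (Ex 480/Em 530) followed at 1 s/cycle for 100 cycles in TRHR-expressing cells.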
D1 antagonist – Antagonist of Human D 1 Dopamine Receptor: qHTS | AID 504652, 2011 | activity change, negative = inhibition, % at 10 µM | HEK293 TREx D1 cells, calcium flux, dopamine EC80; hits give low values | 3.2% of 360,000 active; in the data active = activity change below about -30%; note: % is set by controls: 0 for no effect and ±100 for the full control effect
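HEK293 T-REx cells expressing inducible, force-coupled D1 receptor; no-wash Ca dye, 30–90 min RT. Cmpd → 180 s read at 1 Hz → EC80 DA → 180 s read.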
TRHR agonist – qHTS for Small Molecule Agonists and Allosteric Enhancers of Human TRH Receptor: Primary Screen for Agonists | 0.18% of 360,000 active | activation, % at 2 µM | TRHR cells, calcium flux fluo-8, FDSS agonist mode | Thyrotropin-releasing hormone receptor (Homo sapiens), P34981; note: 0% is about no effect
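TRHR-expressing cells loaded with fluo-8 calcium dye; 23 nL library compound pin-transferred, kinetic FDSS fluorescence (Ex 480/Em 530) recorded about 180 s for agonist-induced calcium release, before a 10 nM TRH EC20 addition for potentiator mode.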
D1 agonist – Allosteric Agonists of the Human D1 Dopamine Receptor: qHTS | D(1A) dopamine receptor (Homo sapiens), P21728 | activation, % at 2 µM | HEK293 T-REx D1 cells, calcium flux, agonist mode | 1% of 360,000 active; note: 0% is about no effect
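Agonism was scored from calcium flux recorded over 180 s (1 read/s) after pintool compound addition, following a 10-cycle baseline. Cells were inducible force-coupled HEK293 TREx D1, plated overnight at 30 C and loaded with no-wash calcium dye.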
* = called active by the depositor; / = no result given; ! = not confirmed by another sample. Hits are enriched below; roughly 4% of the tested compounds scored in any of these assays. Cut-off read from the data, not from the text of the source, unless noted: active = activation above about 30%; inactive = the rest.

SMILES	GRP78 ERSR act	D1 potentiator	TRHR PAM	D1 antagonist	TRHR agonist	D1 agonist
CC1(O)CCC2C3CCC4=CC(=O)CCC4(C)C3(F)C(O)CC21C (stereo not given)	-1.5%	/	/	/	/	/
CCN(CC)c1ccc(N=Cc2c(O)n(-c3ccccc3)c(=O)[nH]c2=O)cc1	1.5%	-0.8	4.4	-1.4	-1.2	86.1*
CC(C(=O)c1ccccc1)N1C(=O)c2ccccc2C1=O (stereo not given)	-3.1%	-0.9	0.3	2.1	-0.5	0.2
Cc1ccccc1-c1cncnc1NCCc1cnc[nH]1	-4.4%	/	/	/	/	/
O=C1NC(=O)C(=Cc2ccccc2OCCOc2ccc([N+](=O)[O-])cc2)C(=O)N1	1.8%	-5.7	3.0	-18.8	0.8	2.2
CCN(CC)c1ccc(N=Cc2c(O)n(-c3ccccc3C)c(=O)[nH]c2=O)cc1	-1.3%	-2.8	2.6	-8.3	14.1	30.9*
O=C(Nc1ccc(Cl)cc1C(=O)c1ccccc1Cl)c1ccco1	-3.9%	-7.0	0.9	-38.8*	0.7	2.2
CCOc1ccc(-n2c(O)c(C=Nc3ccc(N(CC)CC)cc3)c(=O)[nH]c2=O)cc1	-1.1%	-3.6	1.7	0.8	22.2	17.1
CCCN(CCC)C1CCc2ccc(O)cc2C1 (stereo not given)	-2.0%	-5.1	1.2	-61.2*	0.6	-1.5
CC1=C(O)C(=O)C=C2C1=CC=C1[C@]2(C)CC[C@@]2(C)C3C[C@](C)(C(=O)O)CC[C@@]3(C)CC[C@@]12C (stereo not given in full)	-12.3%	/	/	/	/	/
CCOC(=O)c1[nH]ncc1CN1CCCC(C(=O)c2cccc(Cl)c2)C1 (stereo not given)	-0.9%	-12.4	3.7	-12.9	1.1	43.5*
CCOc1ccccc1-n1c(O)c(C=Nc2ccc(N(CC)CC)cc2)c(=O)[nH]c1=O	-6.4%	-0.6	-2.4	10.3	22.0	36.9*
Cc1cc(-n2c(/C=C/c3cccs3)nc3ccccc3c2=O)ccc1Br	-2.1%	-0.9	0.6	-31.8*	-0.3	-0.2
CC(C)NCC(O)c1ccccc1Cl (stereo not given)	-3.3%	/	/	/	/	/
CC(C)c1c(CN(C)[C@@H](C)Cc2ccccc2)n(C)n(-c2ccccc2)c1=O	-2.9%	/	/	/	/	/
O=c1[nH]c(=O)n(C2CCCCC2)c(O)c1/C=C/C=Nc1ccccc1	-2.2%	-8.8	16.9	-0.9	63.3*	174.8*
CS(=N)(=O)CC[C@@H](N)C(=O)O (stereo not given in full)	-0.5%	/	/	/	/	/
O=C1/C(=C\c2ccccc2)C[C@@]2(O)[C@H]3Cc4ccc(O)c5c4[C@@]2(CCN3CC2CC2)[C@H]1O5	-11.7%	/	/	/	/	/
c1cc2cc(c1)C[n+]1ccc(c3ccccc31)NCc1ccc(cc1)CNc1cc[n+](c3ccccc13)C2	-4.8%	/	/	/	/	/
CCN(CC)c1ccc(N=Cc2c(O)[nH]c(=O)[nH]c2=O)cc1	2.7%	-7.2	-5.2	-11.0	5.1	10.8
C=CCn1c(O)c(/C=C/C=Nc2ccccc2)c(=O)[nH]c1=O	-3.0%	-3.1	1.3	-3.3	9.9	16.4
CCCCCc1cc(O)c2c(c1)OC(C)(C)c1ccc(C)cc1-2	-10.9%	/	/	/	/	/
COCCNC(=O)Cn1cc(/C=C2\C(=O)NC(=O)N(c3ccccc3F)C2=O)c2ccccc21	-3.7%	-3.9	-2.0	4.4	1.3	1.7
O=C(Nc1ccc(Cl)cc1C(=O)c1ccccc1)c1ccco1	-7.0%	-4.7	-5.7	-33.1*	-0.2	4.8
Cc1ncc(CN2CCCC(C(=O)c3cccc(Cl)c3)C2)s1 (stereo not given)	-1.3%	2.1	-2.7	17.1	-0.3	1.0
SMILES	GRP78 ERSR act	D1 potentiator	TRHR PAM	D1 antagonist	TRHR agonist	D1 agonist
CCOC(=O)c1cc(CC)sc1/N=C/C1C(=O)NC(=S)NC1=O	-0.1%	0.6	33.0*	0.6	-0.1	1.1
CCOC(=O)C1=C(N)OC2=C(C(=O)CC(C)(C)C2)C12C(=O)Nc1ccccc12 (stereo not given)	-3.2%	-12.4	-3.1	-37.4*	0.1	1.3
CCc1ccc(-n2nc(C)c3c2NC(=O)CSC3c2ccccc2C)cc1 (stereo not given)	/	-2.1	-5.5	14.7	-0.8	0.1
S=C=Nc1cccc(C2(N3CCCCC3)CCCCC2)c1	-4.3%	-6.8	3.8	-91.5*	-1.0	4.3
O=C1NC(=O)N(c2ccccc2F)C(=O)/C1=C/c1ccc(Sc2nc3ccccc3[nH]2)o1	-3.9%	4.8	5.2	-10.4	41.2*	116.2*
COc1ccc(-n2c(O)c(/C=C/C=Nc3ccccc3)c(=O)[nH]c2=O)cc1	-0.2%	-3.1	-0.7	4.8	29.6	91.2*
CCN(CC)S(=O)(=O)c1ccc(NN=C(C#N)C#N)cc1	8.4%	-4.5	-2.9	-8.4	0.6	36.5*
CCN(CC)c1ccc(N=Cc2c(O)n(Cc3ccccc3)c(=O)[nH]c2=O)cc1	0.4%	-3.9	4.3	-4.5	-0.7	36.6*!
O=c1[nH]c(=O)n(Cc2ccc(F)cc2)c(O)c1C=Nc1ccc(Cl)cc1	-3.6%	-5.0	-6.6	-1.2	1.4	3.5
CC(=O)Nc1ccc(OC(=O)N(C)c2ccc(C)cc2)cc1	-3.3%	-6.4	2.3	-38.0*	0.1	0.9
CC1(C)CC/C(=C\c2ccc(Cl)cc2)C1(O)Cn1cncn1 (stereo not given)	-3.4%	/	/	/	/	/
CCc1ccc(-n2nc(C)c3c2NC(=O)CSC3c2ccc(C(=O)OC)cc2)cc1 (stereo not given)	/	1.1	6.7	-42.8*	-0.1	9.4
Cc1ccc(-n2c(O)c(/C=C/C=Nc3ccccc3)c(=O)[nH]c2=O)cc1	0.5%	8.0	-4.5	21.6	23.7	49.6*
C/C(=C\[C@@H](N)C(=O)O)CP(=O)(O)O	0.3%	/	/	/	/	/
COCCCNC(=O)Cn1cc(/C=C2\C(=O)NC(=O)N(c3ccccc3F)C2=O)c2ccccc21	-13.0%	-5.1	0.2	-19.5	-0.3	32.1*
O=c1[nH]c(=O)n(-c2ccccc2)c(O)c1/C=C/C=Nc1ccccc1	-5.6%	-2.9	2.6	-3.4	15.5	21.2
CC(=O)Nc1ccc(OC(=O)N(C)c2ccccc2)cc1	-4.1%	-2.7	2.9	11.8	0.6	2.5
O=C1NC(=O)C(=Cc2ccc(Oc3ccc([N+](=O)[O-])cc3)cc2)C(=O)N1	-0.9%	9.7	3.4	-35.9*	-2.3	2.7
